According to PubChem BioAssay AID624137 (Broad Institute, 2012):
About 360 (1.2%) of roughly 31,000 compounds were called active. How the calls were made is not given here. The list comes from a sample in which actives are over-represented; it also holds similar structures and randomly drawn compounds.

biological target: DNA-binding protein inhibitor ID-4 (Homo sapiens) (UniProt P47928); test: PubChem AID 624137; settings: small molecule microarray, Flag-ID4 binding, fluorescence F/B;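 further: a binder raises fluorescence above local background on the spot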
Sequence (P47928 whole entry, looked up): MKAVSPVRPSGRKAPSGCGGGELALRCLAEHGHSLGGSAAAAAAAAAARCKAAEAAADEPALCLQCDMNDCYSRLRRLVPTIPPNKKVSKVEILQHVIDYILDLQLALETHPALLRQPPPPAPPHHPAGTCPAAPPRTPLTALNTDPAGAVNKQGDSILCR

SMILES	outcome
Cc1cc(OCc2cc(C(=O)O)oc2C)c2c3c(c(=O)oc2c1)CCCC3	inactive
Cc1ccc(OC(=O)N(C)C[C@@H]2OCc3cnnn3CCCC(=O)N([C@H](C)CO)C[C@@H]2C)cc1	inactive
COC(/C=C/CC/C=C/C(=O)O)C(O)C(C)C(O)/C(C)=C/C(C)C(=O)CCCC1CC(=O)NC(=O)C1 (stereo not given)	inactive
COc1ccc2[nH]cc(CCNCc3ccc(Br)cc3)c2c1	inactive
c1cncc(CNCCc2c[nH]c3ccccc23)c1	active
